# Values joined by “and” are separate entries in the source; they are usually repeats but may differ in a detail not shown here. Equal entries are not always repeated. Out of some 16,000 compounds screened, about 5,100 (32%) were called active. Roughly 25% stayed inconclusive and do not appear here. Some of the results follow. Unmarked numbers belong to inactive results. The call rests on the fitted dose curve; in most records, active means well fitted curve in the direction sought with a large enough effect; inconclusive means small, poorly fitted or top-dose-only effect, or effect the other way; inactive means no such curve, though single readings can be large or run the other way.
# Target: Cytochrome P450 3A4 (Homo sapiens) (UniProt P08684)
# Assay: Cytochrome panel assay with activity outcomes
# Conditions: recombinant CYP, pro-luciferin dealkylation, luminescence, p450-cyp3a4; series mostly up to 57.1 µM; activity, negative = inhibition: at the top concentration
# On the % scale 0 is the no-effect control and ±100 the full control effect.
# Chain of Cytochrome P450 3A4 (Homo sapiens) (P08684 whole entry, looked up): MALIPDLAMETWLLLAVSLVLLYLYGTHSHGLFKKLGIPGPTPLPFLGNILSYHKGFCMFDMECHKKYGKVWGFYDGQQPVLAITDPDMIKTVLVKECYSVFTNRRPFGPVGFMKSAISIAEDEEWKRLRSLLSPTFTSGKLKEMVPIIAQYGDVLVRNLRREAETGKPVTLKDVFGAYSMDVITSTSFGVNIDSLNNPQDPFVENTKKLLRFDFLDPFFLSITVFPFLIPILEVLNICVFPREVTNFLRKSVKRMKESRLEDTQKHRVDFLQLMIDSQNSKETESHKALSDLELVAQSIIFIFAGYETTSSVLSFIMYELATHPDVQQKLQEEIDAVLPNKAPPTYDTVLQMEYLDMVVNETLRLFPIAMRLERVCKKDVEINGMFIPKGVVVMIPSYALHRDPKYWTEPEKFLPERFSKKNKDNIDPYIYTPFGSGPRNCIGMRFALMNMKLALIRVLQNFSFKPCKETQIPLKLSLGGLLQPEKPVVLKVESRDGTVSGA
Structure (SMILES),"activity, negative = inhibition",AC50
CC(C)=CCC/C(C)=C/CO/N=C1/C[C@@H](O)[C@@H](O)[C@@H]2[C@@H]3C(=O)N(Cc4ccc5c(c4)OCO5)C(=O)[C@H]3CC[C@@H]12,,1.58 µM (active)
Cc1ccc(NC(=O)/C(=C\c2ccc([N+](=O)[O-])cc2)NC(=O)c2ccccc2)cc1,,1.12 µM (active)
N[C@@]1(C(=O)O)CN[C@H](C(=O)O)C1,24.7%,
Cc1nn(C)c(C(=O)NNC(=S)Nc2ccc(Cl)cc2)c1[N+](=O)[O-],-8.67% [at 2.29 µM],
O=C1CCCN1CC(CN1CCOCC1)Sc1nnnn1-c1ccccc1 (stereo unspecified),,15.8 µM (active)
COc1ccc(-n2c(=O)c(C)nc3cncnc32)cc1,,5.01 µM (active)
O=C(O)CSSCC(=O)O,-6.12% [at 11.4 µM],
CC(C)CCNC(=O)C12CN(Cc3ccccc3)CC1C(c1cccc([N+](=O)[O-])c1)=NO2 (stereo unspecified),,12.6 µM (active)
CC(C)(N)C(=O)N[C@@H]1C(=O)N2[C@@H]1SC(C)(C)[C@H]2C(=O)O,-5.57% [at 11.4 µM],
O=C(C[C@@H]1C=Cc2ccccc2N1C(=O)c1ccccc1)c1ccccc1,,3.98 µM (active)
OC[C@@H]1NC[C@@H](O)[C@H]1O,3.03%,
Fc1ccccc1NC(=S)NCCc1ccccc1,,12.6 µM (active)
COc1ccc(Cc2nnc(NC(=O)c3cccc([N+](=O)[O-])c3C)s2)cc1,,10 µM (active)
CN(C)c1cc(=O)n2c(n1)SCCC2,-1.72% [at 2.29 µM],
COc1cc(NC(=O)c2c(F)cccc2F)nc(OC)n1,,inactive
COC(=O)Nc1nc2ccc(C(=O)c3cccs3)cc2[nH]1,-18%,
COc1ncc2ncc(=O)n(C3CC3)c2n1,-9.36%,
Cc1cccc(CNc2ncncc2-c2cccc(NS(C)(=O)=O)c2)c1,,0.158 µM (active)
O=C(Cc1ccc(Br)cc1)Nc1ccccc1Sc1ccccc1,,6.31 µM (active)
Cc1ccc(-c2n[nH]c(=S)n2/N=C/c2cccn2C)cc1,,12.6 µM (active)
COc1ccccc1CCn1c(=O)c(-c2ccc(F)cc2)nc2cncnc21,,3.98 µM (active)
COc1ccccc1-c1ccc2ncnc(N3CCOCC3)c2c1,,6.31 µM (active)
O=C1CCC(c2ccccc2)=NN1c1nc2ccccc2s1,-23.1% [at 11.4 µM],

Structure (SMILES),"activity, negative = inhibition",AC50
CC1=N/C(=C\c2ccc([N+](=O)[O-])cc2)C(=O)N1c1ccc(Cl)cc1,15.2%,
CN(N=O)C(=O)N[C@H]1C(O)OC(CO)[C@@H](O)[C@H]1O (stereo partly specified),-11.7%,
c1ccc(CNc2ncnc3ccc(-c4cccnc4)cc23)cc1,,1.26 µM (active)
Cc1ccc(NS(=O)(=O)c2ccc(OCC(=O)Nc3cccc([N+](=O)[O-])c3)c(C)c2)cc1,,2 µM (active)
Cn1c(=O)c2[nH]c(C3CCCC3)nc2n(C)c1=O,-5.26%,
COc1ccc(NC(=O)C2CC(=O)NC3=C2C(=O)CC(C)(C)C3)cc1 (stereo unspecified),-22.9%,
COc1ccc(-c2cc(C(=O)O)c3c(C)nn(-c4ccccn4)c3n2)cc1,-12.3%,
COC(=O)c1c(-c2cc(OC)c(OC)c(OC)c2)c2ccc(OCc3ccccn3)cc2c(=O)n1-c1ccc(N)cc1,,0.398 µM (active)
COC(=O)CSc1nnc(C)n1-c1cccc(OC)c1,-15%,
COc1ccc(OC)c(C2CC(=O)C3=C(C2)NC(=O)CC3c2ccc(O)c(OC)c2)c1 (stereo unspecified),,8.91 µM (active)
CC(C(=O)Nc1cccnc1)N1C(=O)C2C3C=CC(C3)C2C1=O (stereo unspecified),,12.6 µM (active)
c1cc(NC2CC2)nc(-c2ccoc2)n1,,5.01 µM (active)
O=C(Nc1ccccc1)C(Cc1ccccc1)NC(=O)C12CC3CC(CC(C3)C1)C2 (stereo unspecified),-5.95%,
CCOc1cc(NC(=O)c2ccccc2[N+](=O)[O-])c(OCC)cc1NC(=O)CC(C)C,3.38% [at 2.29 µM],
Cc1cccc(NC(=O)c2ccc([N+](=O)[O-])o2)n1,1.23%,
CC(C)(C)N1C(=O)[C@H]2[C@@H]3[C@H](O)[C@H](O)CC(=O)[C@H]3CC[C@H]2C1=O,-16.1% [at 11.4 µM] and -10.3% [at 11.4 µM],
CN1CCN(CCCNC(=O)C2CCN(c3nnc(-n4cccc4)s3)CC2)CC1,-16%,
Cc1ccc(Sc2cc(Cl)nc(N)n2)cc1,-5.02%,
COc1ccc(OC)c(NC(=O)CSCc2cnn(-c3ccccc3)c2-n2cccc2)c1,,10 µM (active)
O=S(=O)(N/N=C\C=C\c1ccccc1)c1ccc(Br)cc1,,14.1 µM (active)
CSc1ccc(CNc2ccc(C)c(C)c2)cc1,,12.6 µM (active)
Cc1nc(NC(=O)c2ccco2)sc1-c1csc(Nc2ccc(Cl)cc2Cl)n1,,5.01 µM (active)
CN1CCN(c2ncc3nc(CCc4ccccc4)c(=O)n(Cc4ccc(F)cc4)c3n2)CC1,,5.01 µM (active)

Structure (SMILES),"activity, negative = inhibition",AC50
CC(=O)Nc1ccc(C#Cc2ccc(NC(C)=O)cc2)cc1,-11.2%,
Oc1c(Cl)cc(CN(Cc2cc(Cl)c(O)c(Cl)c2)C2CCCCC2)cc1Cl,-4.66% [at 11.4 µM],
Cc1ccccc1CSc1nsc(N)n1,,25.1 µM (active)
CCOC(=O)CN1N=C(/C=C/c2ccc(C)cc2)CCC1=O,19.5%,
CCOC(=O)c1cc(-c2ccccc2)sc1NC(=O)C(C)(C)C,2.53%,
CCCOC(=O)c1c(-c2ccccc2)nc(CC)c(C(=O)SCC)c1CCC,,10 µM (active)
Cc1ccc(NC(=O)c2ccc(CSc3nnc(-c4ccncc4)n3C)cc2)cc1,-1.69%,
COc1ccc(/C=N/n2c(C)nnc2C)c(OC)c1,-26.8%,
COc1ccc2oc(=O)c(C(=O)Oc3ccc(NC(C)=O)cc3)cc2c1,-13.8%,
O=C1CC2(CCCC2)CC(=O)N1CCCCNC[C@H]1COc2ccccc2O1,,0.631 µM (active)
CCN1C(=O)/C(=C/C=C2/SCCN2C)SC1=S,0.316% [at 2.29 µM],
O=C(Nc1cccnc1)c1ccc2snnc2c1,,11.2 µM (active)
CCCCOc1ccc(C(=O)N/C(=C\c2cccc([N+](=O)[O-])c2)C(=O)OCCC)cc1,,1 µM (active)
C=CCN=C1CC(C)(C)CC(=O)/C1=C(/O)CCC(=O)OC,-3.27%,
COC(=O)[C@@]1(Cc2ccc(OC)cc2)[C@H]2c3cc(C(=O)N4CCCC4)n(Cc4ccc(C(F)(F)F)nc4)c3C[C@H]2CN1C(=O)c1ccccc1,,3.16 µM (active)
CN(C)Cc1ccccc1-c1nccc(N(C)C)n1,,10 µM (active)
CCN(CCO)Cc1csc2cccc(Br)c12,-1.38%,
CC(C)NC(=O)N1CCCC2(CCN(S(=O)(=O)c3ccccc3)CC2)C1,,7.94 µM (active)
COc1c(F)c(F)c(C(=O)O)c(Nc2ccc(C)cc2)c1F,-28.2%,
Cc1cc(-c2c(C)[nH]n(-c3ccccc3)c2=O)n(-c2ccccc2)n1,-9.49% [at 11.4 µM],
CCOc1ccc(NC(=S)NC(=O)/C=C/c2ccc(OC)c(OC)c2)c([N+](=O)[O-])c1,12.7%,
CCn1c(SCC(=O)OC)nnc1C1CCCCC1,-11.2%,
O=C(Nc1ccccn1)c1ccco1,10.3%,

Structure (SMILES),"activity, negative = inhibition",AC50
Nc1nc(-c2cc(-c3cccc4ccccc34)nc(N)n2)cc(-c2cccc3ccccc23)n1,6.26% [at 11.4 µM],
CC1(C)CC(=O)C(C(c2cccc(O)c2O)C2C(=O)CC(C)(C)CC2=O)C(=O)C1,-5.88% [at 11.4 µM],
O=C(O)c1c2ccccc2cc2ccccc12,0.0487%,
Cc1ccc(OC(=O)N2CCOCC2)cc1,-1.91%,
O=C(Oc1ccccc1N1C(=O)C2CCCCC2C1=O)c1ccccc1 (stereo unspecified),-1.02% [at 2.29 µM],
CCCN(CCC)CCNC(=O)C1CCCN(S(=O)(=O)c2ccc3c(c2)oc(=O)n3C)C1 (stereo unspecified),-19.5%,
CCSc1nc2ccccc2n1C(=O)/C=C\c1ccc(OC)c(OC)c1,,20 µM (active)
O=C(NC1CCCCC1)c1ccc(COCC(F)(F)F)o1,-17%,
CC1CCCN(CC(O)COCC2COc3ccccc3O2)C1 (stereo unspecified),-2.38%,
O=C(Nc1cccc(C(F)(F)F)c1)c1ccc(Cn2cc(Br)cn2)o1,-0.795% [at 2.29 µM],
O=C(O)CSc1ncnc2sc3c(c12)CCC3,-26%,
COc1ccc2nc(/N=C\N(C)C)sc2c1,-29.5%,
O=c1cc(N2CCCCC2)c(-c2ccccc2)nn1Cc1ccccc1Cl,,10 µM (active)
N#Cc1c2n(c3c(=S)nc[nH]c13)CCCCC2,9.26% [at 2.29 µM],
COc1cccc(/C=N/NC(=O)c2cc(-c3cccn3C)n[nH]2)c1,-9.54% [at 2.29 µM],
COC(=O)C1=C(C)N=C2SC(C)C(=O)N2C1/C=C/c1ccccc1 (stereo unspecified),,12.6 µM (active)
C/C(=N\N=C(c1ccccc1)c1ccccc1)c1cccs1,,14.1 µM (active)
COc1ccccc1CNc1ncnc2ccc(-c3ccccc3OC)cc12,,6.31 µM (active)
Cn1c(C(=O)O)c(CC(=O)NCC2COc3ccccc3O2)c2ccccc21 (stereo unspecified),-8.31% [at 11.4 µM],
CN1c2ccccc2Oc2c(c(=O)n(C)c(=O)n2C)C1c1cccc([N+](=O)[O-])c1 (stereo unspecified),,15.8 µM (active)
Cc1nc(S(=O)(=O)N2CCOCC2)c(C#N)c(C)c1Cl,-9.65%,
CCCCn1c(SC(C)C(N)=O)nc2cc(C(=O)OC)ccc2c1=O (stereo unspecified),-24%,

# — PubChem BioAssay AID1851 (National Center for Advancing Translational Sciences (NCATS), 2009)
